Sampled rows, rich in hits. Any-hit rate of the full collection: about 5.2%.
Tau fibril FP: tau fibrillization inhibition (FP) | P10636 | K18 P301L tau heparin fibrillization, Alexa594 FP, 6 h | AID 1468 | 280,000 tested, 0.39% active | Potency, µM (series often up to 57.7 µM), for inactives: at the highest dose activity, negative = inhibition, most hits filed as inhibitors; further: potency means the concentration at half of the fitted maximal effect; nearly all actives have a fitted effect of over 55% in size
Target sequence (P10636 561-689 P618L limits assumed): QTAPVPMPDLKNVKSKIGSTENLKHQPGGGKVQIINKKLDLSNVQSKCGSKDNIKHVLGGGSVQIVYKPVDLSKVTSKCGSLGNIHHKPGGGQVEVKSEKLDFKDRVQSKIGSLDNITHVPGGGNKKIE
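Heparin (20 uM) drove fibril formation of recombinant tau K18 P301L, 15 uM unlabeled with 0.24 uM Alexa 594 label, for 6 hr at 37 C in 100 mM sodium acetate pH 7. Fluorescence polarization (555/632 nm) read 1 hr after 30 uM ThT.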
Sfp PPTase inh: blocks B. subtilis Sfp PPTase activity; Potency, µM, without a hit: largest response in the series, negative = inhibition, usual class: inhibitors; Q9F4F7; AID 1490; Biochemical Sfp PPTase activity, qHTS; 310,000 tested, 3.5% active;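 further: the enzyme is Sfp with the accession as filed and its product quenches rhodamine fluorescence; potency means the concentration at half of the fitted maximal effect; 0% = enzyme reaction without inhibitor and -100% = no enzyme wells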
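Fluorescence-quenching assay: 15 nM Sfp-PPTase preincubated 15 min at room temperature with compound, then 5 uM rhodamine-CoA and 12.5 uM BHQ-2-labelled YbbR peptide added. Fluorescence (ex 525/em 598 nm) read at start and after 30 min; difference gives rate.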
Tau ThT inhib: blocks human tau fibril formation measured by thioflavin T | recombinant tau K18 P301L, heparin-induced fibrillization, ThT fluorescence | Potency, µM (titrated, usually from 57.4 µM), inactives show at the top dose activity, negative = inhibition, most hits filed as inhibitors | 270,000 tested, 2.1% active | AID 1460; further: potency means the concentration at half of the fitted maximal effect; nearly all actives have a fitted effect of over 55% in size
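Heparin-induced (20 uM) aggregation of recombinant human K18 P301L tau, 15 uM unlabeled with 0.24 uM labeled, pH 7 acetate buffer, 6 hr at 37 C with compound. Fibrils quantified by 30 uM ThT fluorescence after 1 hr ambient incubation.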
Tau fluor cs: counter-screen for tau fibril formation inhibitors; AID 1463; 280,000 tested, 0.93% active; tau K18 P301L Alexa594 fluorescence, heparin fibrillization; Potency, µM (top dose mostly 57.7 µM), without a hit: top-dose activity change, negative = decrease; further: potency means the concentration at half of the fitted maximal effect; nearly all actives have a fitted effect of over 55% in size
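Human tau K18 P301L (15 uM unlabeled, 0.24 uM Alexa 594-labeled) in 100 mM sodium acetate pH 7 with 20 uM heparin, 6 hr at 37 C. ThT 30 uM added, 1 hr ambient; Alexa 594 FP and total fluorescence read at 555/632 nm.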
Coupling enz: counter-screen for Giardia aldolase inhibitors: coupling enzyme system; coupling enzyme system counterscreen, AmpLite Red fluorescence; activity change, negative = inhibition, % at 58.2 µM, hits read low; 290,000 tested, 0.67% active; AID 2472; in the data active means activity change below about -30%
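Counterscreen of the coupled detection system alone, without aldolase: glyceraldehyde-3-phosphate coupling enzymes plus AmpLite Red readout. Compounds at 57.5 uM final, 10 min RT preincubation, 20 min RT reaction, fluorescence 525/598 nm.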
* marks the source's active call; other numbers are inactive results; ? = inconclusive; · = not tested or not shown; ! = a repeat was not active; [ ] = remark or other dose. Unless noted, the call rests on the fitted dose curve; in most records, active means well fitted curve in the direction sought with a large enough effect; inconclusive means small, poorly fitted or top-dose-only effect, or another doubt; inactive means no such curve, though single readings can be large; an effect the other way counts as inactive or inconclusive. Unless noted, on the % scale 0 is the no-effect control and ±100 the full control effect.

SMILES	Tau fibril FP	Sfp PPTase inh	Tau ThT inhib	Tau fluor cs	Coupling enz
CCc1ccccc1N(C)C(=O)c1nn(-c2ccc(OC)cc2)c(=O)c2c1c1ccccc1n2C	-9%	·	-15%	-27%	·
Cc1ccc(/C=C2/Sc3ccc(C(=O)NCCN4CCOCC4)cc3NC2=O)cc1	·	-10%	·	·	·
COc1ccc(NC(=O)c2cccnc2Nc2ccc(OC)cc2)cc1	?	-7%	?	14µM*[quencher]	-2
COc1ncc2nc(-c3cc(F)cc(F)c3)c(=O)n(CCC#N)c2n1	·	3%	·	·	0
O=c1c(C(c2ccc(Br)cc2)c2c(O)nc3n(c2=O)CCCS3)c(O)nc2n1CCCS2	?	?	?	-29%	5
N#Cc1c(/N=C/c2ccco2)sc2c1CCC2	-5%	-12%	?	-16%	2
CC(=O)c1cccc(NCC(=O)c2ccc(C)c([N+](=O)[O-])c2)c1	·	18µM*	·	·	10
Cc1cccc(S(=O)(=O)Nc2cccc3c2C(=O)c2ccccc2-3)c1	-11%	-18%	?	?	0
COC(=O)c1c(NC(=O)CN2CCN(C(=O)c3ccco3)CC2)c2c(C)cccc2n1C	-4%	20µM*	-13%	-12%	-6
CC(C)C(=O)OCc1cc(=O)n2nc(C3CC3)sc2n1	-14%	·	-8%	-11%	·
COc1ccc(-[n+]2c(C)cc(/C=C3\Sc4ccccc4N3C)cc2C)cc1	0%	20µM*	?	-12%	-13
CC(=O)c1ccc(NC(=S)Nc2cccc3cnccc23)cc1	-16%	2.5µM*	?	-23%	-62*
Cc1cc(NC(=O)CSc2nc3c([nH]c4ccccc43)c(=O)n2-c2ccccc2)no1	?	·	11%	-15%	·
NC(=O)CCC1NC(=O)C(Cc2ccccc2)NC(=O)C(Cc2ccc(O)cc2)NC(=O)CCSSCC(C(=O)N2CCCC2C(=O)NC(CCCN=C(N)N)C(=O)NCC(N)=O)NC(=O)C(CC(N)=O)NC1=O (stereo not drawn)	·	23%	·	·	·
CCOC(=O)OCC1C=C[C@H](c2cc(-c3ccccc3)ccc2O)C(c2ccc(C(C)=O)cc2)O1 (stereo partly drawn)	4%[11.6 µM]	13%	2%[11.5 µM]	?	-6
Brc1csc(/C=N/Nc2nc3ccccc3s2)c1	-6%	?	?	7.9µM*[quencher]	-4
COc1ccc(OCC(=O)Nc2cc3oc4ccccc4c3cc2OC)cc1	-1%	?	-12%	-3%	-5
Fc1ccc(-c2noc3ncnc(NC4CCCCC4)c23)cc1	-5%	·	-8%	-21%	·
CCCOC(=O)c1ccc(Oc2c(-c3ccc(OC)cc3O)n[nH]c2C)cc1	?	11%	-6%	10µM*[quencher]	-2
COc1ccc(NC(=O)CSc2nnnn2-c2ccccc2OC)c(OC)c1	·	8%	·	·	0
CN(C)CCCn1cc(C2=C(c3c[nH]c4ccccc34)C(=O)NC2=O)c2ccccc21	2%	-14%	13µM*	20µM*[quencher]	-11
CCN1CCN(Cc2ccc(NC(=O)c3cc(NC(=O)C(=O)c4c[nH]c5ccccc45)cc(OC)c3)cc2C(F)(F)F)CC1	14µM*	50µM*	-14%	?	4
COc1cccc(-c2nc3c(C#N)c[nH]n3c2NC2CCCC2)c1OC	8%	·	?	-11%	·
C=CCc1cccc(/C=N/c2ncccc2O)c1O	-3%	?	?	-8%	-43*
COc1ccc(Cn2ccnc2SCC(=O)Nc2cc(C(F)(F)F)ccc2Cl)cc1	-10%	·	?	?	·
SMILES	Tau fibril FP	Sfp PPTase inh	Tau ThT inhib	Tau fluor cs	Coupling enz
Clc1ccccc1-c1ccc(/C=N/Nc2nncc(-c3ccccc3)n2)o1	16%	-9%	2µM*	-27%	-3
CCN(CC)c1ccc(/C=N\NC(=O)c2cccc3cc[nH]c23)cc1	-4%	5%	6.3µM*	14µM*[quencher]	0
CC1=C(C(=O)O)N2C(=O)[C@@H](NC(=O)C(N)C3=CCC=CC3)[C@H]2SC1 (stereo partly drawn)	?	·	?	-30%	·
CCCCCc1cc(=O)oc2c(C(CCN3CCCC(C)C3)c3ccc(N(C)C)cc3)c(OC)cc(OC)c12 (stereo not drawn)	0%	56µM*	?	?	1
O=C(C[n+]1ccc(-c2cc(C(=O)Nc3cccc(C(F)(F)F)c3)c3ccccc3n2)cc1)c1cccc([N+](=O)[O-])c1	9%	50µM*	?	?	-1
O=C(Nc1ccc(NC(=S)NC(=O)c2cccs2)cc1)c1ccccc1	-10%	4%	?	-1%	-1
O=C(CN1c2ccccc2Sc2ccccc21)NNC(=O)Nc1ccc(Cl)c(Cl)c1	?	-9%	?	5µM*[quencher]	0
Cc1nc2c(cc(Oc3ccc(S(=O)(=O)N4CCOCC4)cn3)c3ccsc32)s1	9%	?	7%	-18%	-40*
OCCNCC(O)CN1c2ccccc2Sc2ccccc21 (stereo not drawn)	·	8%	·	·	-1
CC(=O)Nc1ccc(-c2nnc(SCC(=O)c3ccc4c(c3)Cc3ccccc3-4)n2C)cc1	-4%	89µM*	?	-4%	3
C/C(Cn1cnc([N+](=O)[O-])n1)=N\NC(=O)c1ccccc1	10%	-8%	-2%	5%	-6
Cc1cc(C)cc(OC(=O)c2cc(-c3ccc4c(c3)OCCO4)on2)c1	-11%	·	?	-16%	·
CCOc1c(O)ccc(/C=C2\SC(=S)NC2=O)c1[N+](=O)[O-]	?	11µM*	10µM*	?	-3
Cc1ccc(S(=O)(=O)Nc2ccc(NC(=O)Nc3cccc(C(F)(F)F)c3)cc2)cc1	13µM*	29%	-11%	2.5µM*[quencher]	-3
Cc1coc2cc3oc(=O)c(CCC(=O)N4CCCCC4)c(C)c3cc12	-5%	·	?	-17%	·
Cc1nc(N=Nc2cc(S(=O)(=O)O)c3cc([N+](=O)[O-])cc(S(=O)(=O)O)c3c2)c(COP(=O)(O)O)c(C=O)c1O	20µM*	40µM*!	8.9µM*	14µM*[quencher]	0
CCCOC(=O)N[C@@H]1C(=O)N2C(C(=O)OCCC)=C(C)CS[C@H]12	·	?	·	·	2
N#CCCn1c(=O)cnc2cnc(N3CCOCC3)nc21	·	22%	·	·	1
CCOC(=O)N1CCN(c2ccc([N+](=O)[O-])cc2)CC1	4%	1%	4µM*	-5%	-3
O=C1C(c2ccccc2)SC(=Nc2ccccc2)N1S(=O)(=O)c1ccccc1 (stereo not drawn)	-9%	13µM*	-12%	-11%	4
Cc1nc2ccc(-c3nc4ccccc4o3)cc2[nH]1	-8%	9%	-14%	-18%	0
COC(=O)c1c(C)sc(-c2c(-c3ccc(OC)c(F)c3)[nH]c3c2c(=O)n(C)c(=O)n3C)c1O	7%	·	-8%	-5%	·
O=C(O)c1ccccc1/C=N/N1CCN(C2c3ccccc3-c3ccccc32)CC1	-7%	8%	-10%	-4%	14
C=CCN1C=C2C(=O)C(C)(OC(=O)CCC(=O)OC)C(=O)C(Br)=C2C=C1c1ccc(OC)cc1 (stereo not drawn)	?	13%	14µM*!	-8%[11.6 µM]	-41*!
Nc1nnc(CC(=O)N/N=C/c2ccc(-c3cccc(C(=O)O)c3)o2)s1	-1%	40µM*	·	6%	0
N#Cc1ccc(CSc2nc3c(c(=O)[nH]2)CCCC3)cc1	-4%	·	6%	6%	·
